Data as given in PubChem BioAssay AID1159580 (chemical genetic matrix, 2015).
“And” between values parts separate entries of the source, which are not always exact repeats. Equal values may be shown once. Hit rate of the full screen: of about 5,500 compounds, about 2,000 (36%) were called active. Another 18% or so got no clear call; they are omitted. No stated cut-off is given here; in the data, active means normalized growth mostly below about 0.91 (no sharp cut-off); inconclusive means no clear call, values can overlap the other calls; inactive means mostly above about 0.92. This is one part of the list.

Assay: chemical genetic growth profiling, strain panel (AID 1159580);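 further: tested at 20 µM; growth read once vehicle control cultures reached saturation at 30 °C; 1 = growth at the plate median or of vehicle wells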
Details: S. cerevisiae deletion strains, growth OD

Q: For `CC(C)=CCc1c(O)cc2occ(-c3ccc4c(c3)OCO4)c(=O)c2c1O`, which normalized growth (locus YAL013W, strain DEP1, stronger effect = lower value) is on record?
A: 1.01 (inactive)

Q: What about the normalized growth (locus YAL021C, strain ccr4, stronger effect = lower value) of the same compound?
A: 1.05 (inactive)

Q: And the normalized growth (locus YAL026C, strain drs2, stronger effect = lower value)?
A: 0.865 (active)

Q: What about the normalized growth (locus YAL030W, strain snc1, stronger effect = lower value) of the same compound?
A: 0.996 (inactive)

Q: What about the normalized growth (locus YBL061C, strain skt5, stronger effect = lower value) of the same compound?
A: 0.864 (active)

Q: What about the normalized growth (locus YBR009C, strain hhf1, stronger effect = lower value) of the same compound?
A: 0.819 (active)

Q: And the normalized growth (locus YBR021W, strain FUR4, stronger effect = lower value)?
A: 0.991 (inactive)

Q: And the normalized growth (locus YBR023C, strain chs3, stronger effect = lower value)?
A: 0.855 (active)

Q: What about the normalized growth (locus YBR171W, strain sec66, stronger effect = lower value) of the same compound?
A: 0.981 (inactive)

Q: What about the normalized growth (locus YBR229C, strain ROT2, stronger effect = lower value) of the same compound?
A: 1.02 (inactive)

Q: What about the normalized growth (locus YBR231C, strain swc5, stronger effect = lower value) of the same compound?
A: 0.929 (inactive)

Q: And the normalized growth (locus YBR279W, strain paf1, stronger effect = lower value)?
A: 0.993 (inactive)

Q: What about the normalized growth (locus YCL011C, strain gbp2, stronger effect = lower value) of the same compound?
A: 0.909 (inactive)

Q: And the normalized growth (locus YCL016C, strain dcc1, stronger effect = lower value)?
A: 0.872 (active)

Q: And the normalized growth (locus YCL029C, strain bik1, stronger effect = lower value)?
A: 1.03 (inactive)

Q: What about the normalized growth (locus YCL061C, strain MRC1, stronger effect = lower value) of the same compound?
A: 0.909 (active)

Q: And the normalized growth (locus YCL069W, strain vba3, stronger effect = lower value)?
A: 0.888 (active)

Q: And the normalized growth (locus YCR088W, strain abp1, stronger effect = lower value)?
A: 0.998 (inactive)

Q: What about the normalized growth (locus YDL005C, strain med2, stronger effect = lower value) of the same compound?
A: 0.993 (inactive)

Q: And the normalized growth (locus YDL035C, strain GPR1, stronger effect = lower value)?
A: 1.01 (inactive)

Q: What about the normalized growth (locus YDL040C, strain nat1, stronger effect = lower value) of the same compound?
A: 1 (inactive)

Q: And the normalized growth (locus YDL074C, strain BRE1, stronger effect = lower value)?
A: 1.03 (inactive)

Q: And the normalized growth (locus YDL101C, strain DUN1, stronger effect = lower value)?
A: 1.01 (inactive)

Q: And the normalized growth (locus YDL134C, strain PPH21, stronger effect = lower value)?
A: 1.01 (inactive)

Q: And the normalized growth (locus YDL185W, strain tfp1, stronger effect = lower value)?
A: 1.03 (inactive)

Q: What about the normalized growth (locus YDL192W, strain arf1, stronger effect = lower value) of the same compound?
A: 1.03 (inactive)

Q: And the normalized growth (locus YDR001C, strain nth1, stronger effect = lower value)?
A: 1.01 (inactive)

Q: And the normalized growth (locus YDR069C, strain doa4, stronger effect = lower value)?
A: 0.957 (inactive)

Q: What about the normalized growth (locus YDR101C, strain arx1, stronger effect = lower value) of the same compound?
A: 1.01 (inactive)

Q: What about the normalized growth (locus YDR137W, strain rgp1, stronger effect = lower value) of the same compound?
A: 0.897 (inactive)

Q: What about the normalized growth (locus YDR150W, strain NUM1, stronger effect = lower value) of the same compound?
A: 1 (inactive)

Q: And the normalized growth (locus YDR159W, strain sac3, stronger effect = lower value)?
A: 0.888 (inactive)

Q: And the normalized growth (locus YDR162C, strain NBP2, stronger effect = lower value)?
A: 1.01 (inactive)

Q: And the normalized growth (locus YDR195W, strain ref2)?
A: 0.937 (inactive)

Q: What about the normalized growth (locus YDR297W, strain sur2, stronger effect = lower value) of the same compound?
A: 0.911 (active)

Q: And the normalized growth (locus YDR318W, strain mcm21, stronger effect = lower value)?
A: 1.02 (inactive)

Q: And the normalized growth (locus YDR334W, strain swr1, stronger effect = lower value)?
A: 0.967 (inactive)

Q: What about the normalized growth (locus YDR335W, strain msn5, stronger effect = lower value) of the same compound?
A: 0.917 (active)

Q: And the normalized growth (locus YDR388W, stronger effect = lower value)?
A: 1.02 (inactive)

Q: What about the normalized growth (locus YDR392W, strain spt3, stronger effect = lower value) of the same compound?
A: 0.67 (active)

Q: What about the normalized growth (locus YDR502C, strain sam2, stronger effect = lower value) of the same compound?
A: 1.01 (inactive)

Q: And the normalized growth (locus YEL003W, strain gim4, stronger effect = lower value)?
A: 0.932 (inactive)

Q: What about the normalized growth (locus YEL037C, strain rad23, stronger effect = lower value) of the same compound?
A: 0.994 (inactive)

Q: What about the normalized growth (locus YEL061C, strain CIN8 (second series), stronger effect = lower value) of the same compound?
A: 0.997 (inactive)

Q: What about the normalized growth (locus YEL061C, strain CIN8, stronger effect = lower value) of the same compound?
A: 1.01 (inactive)

Q: And the normalized growth (locus YER015W, strain faa2, stronger effect = lower value)?
A: 0.876 (active)

Q: What about the normalized growth (locus YER016W, strain bim1, stronger effect = lower value) of the same compound?
A: 0.997 (inactive)

Q: And the normalized growth (locus YER110C, stronger effect = lower value)?
A: 1.05 (inactive)

Q: What about the normalized growth (locus YER111C, strain swi4, stronger effect = lower value) of the same compound?
A: 1.02 (inactive)

Q: And the normalized growth (locus YER155C, strain BEM2 (second series), stronger effect = lower value)?
A: 0.911 (inactive)

Q: What about the normalized growth (locus YER155C, strain BEM2, stronger effect = lower value) of the same compound?
A: 1.01 (inactive)

Q: What about the normalized growth (locus YER167W, strain BCK2, stronger effect = lower value) of the same compound?
A: 1.02 (inactive)

Q: And the normalized growth (locus YFR010W, strain ubp6, stronger effect = lower value)?
A: 0.92 (inactive)

Q: What about the normalized growth (locus YGL078C, strain dbp3, stronger effect = lower value) of the same compound?
A: 1.03 (inactive)

Q: What about the normalized growth (locus YGL086W, strain mad1, stronger effect = lower value) of the same compound?
A: 1.05 (inactive)

Q: What about the normalized growth (locus YGL167C, strain pmr1, stronger effect = lower value) of the same compound?
A: 1 (inactive)

Q: And the normalized growth (locus YGL173C, strain kem1, stronger effect = lower value)?
A: 0.921 (inactive)

Q: And the normalized growth (locus YGL227W, strain vid30, stronger effect = lower value)?
A: 0.972 (inactive)

Q: And the normalized growth (locus YGL240W, strain doc1, stronger effect = lower value)?
A: 0.944 (inactive)

Q: What about the normalized growth (locus YGL248W, strain PDE1, stronger effect = lower value) of the same compound?
A: 1.02 (inactive)

Q: What about the normalized growth (locus YGL253W, strain hxk2, stronger effect = lower value) of the same compound?
A: 0.814 (active)

Q: What about the normalized growth (locus YGR078C, strain PAC10, stronger effect = lower value) of the same compound?
A: 0.997 (inactive)

Q: What about the normalized growth (locus YGR135W, strain pre9, stronger effect = lower value) of the same compound?
A: 0.993 (inactive)

Q: And the normalized growth (locus YGR229C, strain SMI1, stronger effect = lower value)?
A: 0.983 (inactive)

Q: What about the normalized growth (locus YGR252W, strain gcn5, stronger effect = lower value) of the same compound?
A: 1.03 (inactive)

Q: What about the normalized growth (locus YHR013C, strain ard1, stronger effect = lower value) of the same compound?
A: 1.17 [resistant] (active)

Q: What about the normalized growth (locus YHR027C, strain rpn1, stronger effect = lower value) of the same compound?
A: 0.805 (active)

Q: And the normalized growth (locus YHR030C, strain SLT2, stronger effect = lower value)?
A: 1.01 (inactive) and 0.843 (active)

Q: What about the normalized growth (locus YHR079C, strain IRE1 (second series), stronger effect = lower value) of the same compound?
A: 1.03 (inactive)

Q: What about the normalized growth (locus YHR079C, strain IRE1, stronger effect = lower value) of the same compound?
A: 0.8 (active)

Q: And the normalized growth (locus YHR094C, strain hxt1, stronger effect = lower value)?
A: 1.03 (inactive)

Q: And the normalized growth (locus YHR129C, strain ARP1, stronger effect = lower value)?
A: 1.01 (inactive)

Q: What about the normalized growth (locus YHR142W, strain chs7, stronger effect = lower value) of the same compound?
A: 0.74 (active)

Q: And the normalized growth (locus YHR200W, strain rpn10, stronger effect = lower value)?
A: 1.02 (inactive)

Q: And the normalized growth (locus YIL066C, strain RNR3, stronger effect = lower value)?
A: 1.01 (inactive)

Q: And the normalized growth (locus YIL073C, strain SPO22, stronger effect = lower value)?
A: 1.05 (inactive)

Q: And the normalized growth (locus YIL125W, strain kgd1, stronger effect = lower value)?
A: 1.03 (inactive)

Q: What about the normalized growth (locus YIR030C, strain dcg1, stronger effect = lower value) of the same compound?
A: 1.02 (inactive)

Q: What about the normalized growth (locus YJL092W, strain hpr5, stronger effect = lower value) of the same compound?
A: 0.962 (inactive)

Q: What about the normalized growth (locus YJL095W, strain BCK1 (second series), stronger effect = lower value) of the same compound?
A: 0.946 (inactive)

Q: What about the normalized growth (locus YJL095W, strain BCK1, stronger effect = lower value) of the same compound?
A: 0.984 (inactive) and 0.838 (active)

Q: What about the normalized growth (locus YJL115W, strain asf1, stronger effect = lower value) of the same compound?
A: 1.01 (inactive)

Q: What about the normalized growth (locus YJL129C, strain trk1, stronger effect = lower value) of the same compound?
A: 0.923 (inactive)

Q: What about the normalized growth (locus YJL134W, strain LCB3, stronger effect = lower value) of the same compound?
A: 1.01 (inactive)

Q: And the normalized growth (locus YJL154C, strain vps35, stronger effect = lower value)?
A: 1 (inactive)

Q: And the normalized growth (locus YJL164C, strain tpk1, stronger effect = lower value)?
A: 0.943 (inactive)

Q: And the normalized growth (locus YJL166W, strain qcr8, stronger effect = lower value)?
A: 0.862 (active)

Q: What about the normalized growth (locus YJL168C, strain set2, stronger effect = lower value) of the same compound?
A: 1.02 (inactive)

Q: And the normalized growth (locus YJL187C, strain SWE1 (second series), stronger effect = lower value)?
A: 1.01 (inactive)

Q: And the normalized growth (locus YJL187C, strain SWE1, stronger effect = lower value)?
A: 1 (inactive)

Q: And the normalized growth (locus YJR043C, strain POL32, stronger effect = lower value)?
A: 0.994 (inactive)
